The full ranking holds about 35,000 sequences; the median of “fluorescence intensity (a.u.)” is about 10,000, and the highest 2% start at about 52,000. Only a selection was taken, and the highest values are over-represented in it overall.

In this assay the target is T1, OsWOX13 (Oryza sativa, UniProt Q5QMM3 1-267).
T1 sequence: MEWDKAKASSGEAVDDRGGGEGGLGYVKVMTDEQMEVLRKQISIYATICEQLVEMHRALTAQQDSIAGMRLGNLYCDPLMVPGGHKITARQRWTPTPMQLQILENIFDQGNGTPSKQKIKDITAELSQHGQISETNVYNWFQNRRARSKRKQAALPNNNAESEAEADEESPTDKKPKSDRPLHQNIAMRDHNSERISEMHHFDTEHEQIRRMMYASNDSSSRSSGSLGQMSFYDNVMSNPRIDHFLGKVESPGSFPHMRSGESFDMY
Description: protein-binding microarray (RPBM); PBS, 2% BSA, 51.3 ng/ul salmon testes DNA, 50 uM zinc acetate, 200 nM TF, 25 C, 1 h; high values mean tight binding. As to conditions: protein: recombinant; tags: N-terminal polyhistidine and DsRed monomer fusion (pET32a); label: CyDye5-dUTP incorporated in the synthesized complementary strand; 3' TTTTT single-stranded linker to array surface; dsDNA, one strand shown. The method, boiled down:
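Transcription factors were each fused at the N-terminus to a polyhistidine tag plus DsRed and expressed in E. coli BL21-CodonPlus before Ni–NTA purification. Binding to a double-stranded custom Agilent array was carried out with 200 nM protein at 25 °C for 1 h in PBS, 2% BSA, salmon testes DNA and 50 µM zinc acetate. The binding signal is per-feature fluorescence intensity, in arbitrary units, on an Axon 4000B scanner.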
For the sequence “AATCATTTTCAGTTACAAATTAAATGGTGTTTCAATAGCTCGGAGTCACCTAGTGCAG”, the binding signal is 6090 fluorescence intensity (a.u.).
For “TTTAATTTTATGTTTTGATTTTAATCTATATCTCTTCTCTCGGAGTCACCTAGTGCAG”, the binding signal is 22600 fluorescence intensity (a.u.).
Consider “ATTGATTGACCGAGCGCACTACTCTTTATCTTTTCGATTGCGGAGTCACCTAGTGCAG”, for which the binding signal is 64900 fluorescence intensity (a.u.).
Take “CTTAATTAGCATGAAACACAAGTAGTATATGATTACACCACGGAGTCACCTAGTGCAG”: the binding signal was 33100 fluorescence intensity (a.u.).
With “GATGTGACTGAAAAGTTGTATGTGTATGACAGGTTGATGTCGGAGTCACCTAGTGCAG”, the binding signal was 8260 fluorescence intensity (a.u.).
For the sequence “CCCATGTAGATTGGGCCTGCTTAGTGAAGTCTCACGTAGCCGGAGTCACCTAGTGCAG”, the binding signal is 5240 fluorescence intensity (a.u.).
As for “ATATATATATATATATATATACATACATATACACACACACCGGAGTCACCTAGTGCAG”, the binding signal is 7300 fluorescence intensity (a.u.).
On to “GGTAAATATAATAAATTATTGATCTAACAACTTGAAATTACGGAGTCACCTAGTGCAG”, for which the binding signal was 3460 fluorescence intensity (a.u.).
In the case of “CCTAATAATTAATTAATGATGCACGAGGGATTATCCAACTCGGAGTCACCTAGTGCAG”, the binding signal was 53200 fluorescence intensity (a.u.).
As to “TAATAATTATAATTAATTACCGGAGTTACTTATTCTAAACCGGAGTCACCTAGTGCAG”, the binding signal is 60400 fluorescence intensity (a.u.).
For the sequence “GATCAAAAGAAATTTGCCAAATTTACTGCTTTGTGATGGGCGGAGTCACCTAGTGCAG”, the binding signal is 3610 fluorescence intensity (a.u.).
Under “AACTAATTAATTTATTGGCAGGCACTGGCCTACCAAACCTCGGAGTCACCTAGTGCAG” stands 53100 fluorescence intensity (a.u.).
Under “ACTTGCATGCTTAATTGATTTAGTTGGTGACCTTATATCTCGGAGTCACCTAGTGCAG” stands 37800 fluorescence intensity (a.u.); under “GTTAATTTTGTGAAATATGTTTGCTGGTTAGTGAATTGTACGGAGTCACCTAGTGCAG”, 12400 fluorescence intensity (a.u.).
In the case of “ACGTGATACATCTTGTTCTAGATTTGTTTAATTTAAGCCACGGAGTCACCTAGTGCAG”, the binding signal is 3240 fluorescence intensity (a.u.).
With “TTATAATTACTACATTATAATAAAAGTAAAATTGTATTTACGGAGTCACCTAGTGCAG”, the binding signal is 12100 fluorescence intensity (a.u.).
Turning to “ACTCCCTATTAATTTCCATCACCTTTACCAAACAAGATATCGGAGTCACCTAGTGCAG”, the binding signal was 6910 fluorescence intensity (a.u.).
Consider “AGTAATTGATTAATTTTGTGACAGAGGTGGTCACTATATGCGGAGTCACCTAGTGCAG”, for which the binding signal is 61000 fluorescence intensity (a.u.).
Turning to “TCGCTTTGATTGACACTAAGAACCTCGCTGCGCATCTCGTCGGAGTCACCTAGTGCAG”, the binding signal is 58600 fluorescence intensity (a.u.).
Consider “ACACATGATTTGCATGCCAACCTTATTTCTCCTTCACTTTCGGAGTCACCTAGTGCAG”, for which the binding signal is 16500 fluorescence intensity (a.u.).
Under “CCTGATTAATTGGGTCGTCGTTCCATTCCCAGCCGATCGACGGAGTCACCTAGTGCAG” stands 65200 fluorescence intensity (a.u.); under “AGGACATAATTTTAATGGGGAAATTGGTTCCATACCATCTCGGAGTCACCTAGTGCAG”, 20500 fluorescence intensity (a.u.).
As to “TTATGATTATTTTAGAATTTTCAAAATCATGGAATATAATCGGAGTCACCTAGTGCAG”, the binding signal was 7490 fluorescence intensity (a.u.).
Under “CACCAATCAGGGTTCCAAGTAGAAGAGGTGGGCAGAGAGCCGGAGTCACCTAGTGCAG” stands 6870 fluorescence intensity (a.u.); under “CCATTAAATGCACAATGACACAATTTGAGGATCAGTTTAGCGGAGTCACCTAGTGCAG”, 3340 fluorescence intensity (a.u.); under “AACTTGAAACAATTTGATTTTGACTAAAGTCAAAACGTCTCGGAGTCACCTAGTGCAG”, 4710 fluorescence intensity (a.u.).
Turning to “TTATAATTAGAACTTTTATATGTGTGTTATGCACGACTTACGGAGTCACCTAGTGCAG”, the binding signal was 4050 fluorescence intensity (a.u.).
In the case of “TTGTAATTAGTAGGGTGATTACTATTTGGTAATCATAAGTCGGAGTCACCTAGTGCAG”, the binding signal was 33000 fluorescence intensity (a.u.).
Regarding “GGCTAATAGTAGGTTGATTAGTCCTTATTGTGCTTGCCCTCGGAGTCACCTAGTGCAG”, the binding signal was 28500 fluorescence intensity (a.u.).
Turning to “AAAATCAAGATTGATGTGGTTTCACCCCAACACAAGAAAACGGAGTCACCTAGTGCAG”, the binding signal was 8050 fluorescence intensity (a.u.).
Under “GTGCAAGGATAATTGGTGATTATATTAGTGTATATTTAAGCGGAGTCACCTAGTGCAG” stands 18200 fluorescence intensity (a.u.).
For “CAATTGTGAAATAATTAATTAAATTATCATTAAGCCCCAACGGAGTCACCTAGTGCAG”, the binding signal is 30300 fluorescence intensity (a.u.).
Under “ACACAATTATGTCAAGTTCAATTCTCAAGTTTGAATTGGGCGGAGTCACCTAGTGCAG” stands 5050 fluorescence intensity (a.u.); under “ATGATTGCCGTATGATATGTGATACGAAAGAGTTGGGGATCGGAGTCACCTAGTGCAG”, 32700 fluorescence intensity (a.u.); under “CTTTAAATTTTAACTTTTGCATTGGCTTATTAGACCAACTCGGAGTCACCTAGTGCAG”, 4620 fluorescence intensity (a.u.).
In the case of “CATAATTGAGTCTGATTGGCACAAACCTAGAGAACATGCCCGGAGTCACCTAGTGCAG”, the binding signal is 65500 fluorescence intensity (a.u.).
With “TTTTGTAACTGATCGTTATTAGATCGGATTTGTTCATTGTCGGAGTCACCTAGTGCAG”, the binding signal was 3360 fluorescence intensity (a.u.).
Under “TTGATTGCAGATCAAATGCATGCAATAAGAATGGAGATGGCGGAGTCACCTAGTGCAG” stands 19600 fluorescence intensity (a.u.); under “TGGTGTAGGGTTATGATTGGATGAGTAGTGGAGGTAGGTACGGAGTCACCTAGTGCAG”, 8550 fluorescence intensity (a.u.); under “ATGGACTAATTATGCTCAAAAGATTCGTCTCACGATTTACCGGAGTCACCTAGTGCAG”, 16800 fluorescence intensity (a.u.).
With “ATGTTCTTTCTTGATTAGACCATCTGATGCTTTGCGCAGTCGGAGTCACCTAGTGCAG”, the binding signal was 4480 fluorescence intensity (a.u.).
Take “TCAAAATTAGAAGTTTGAAGAAATTGGAACGATGTGATGGCGGAGTCACCTAGTGCAG”: the binding signal was 7940 fluorescence intensity (a.u.).
Under “ATTAATTAATTAATTAATTAATTAATACTCCTCTCTTCCACGGAGTCACCTAGTGCAG” stands 65500 fluorescence intensity (a.u.); under “ATTAATTACGCGCTAATCGTTGCTCCGTTTTCCGTGCAAACGGAGTCACCTAGTGCAG”, 11400 fluorescence intensity (a.u.); under “ATAATTAGTACCTTATAATAAGTAGCACAATCTTCGTGTTCGGAGTCACCTAGTGCAG”, 7900 fluorescence intensity (a.u.).
As for “GTTGAACTTATTCCAATCAAGGATCACGCATTCACGTTCACGGAGTCACCTAGTGCAG”, the binding signal was 14100 fluorescence intensity (a.u.).

For the origin of these results see PMC7819943, “Rice protein-binding microarrays: a tool to detect cis-acting elements near promoter regions in rice”.
